{
  "source": "paper PMC4552634",
  "about": "“A New Set of Chemical Starting Points with Plasmodium falciparum Transmission-Blocking Potential for Antimalarial Drug Discovery” (PLoS ONE, 2015)",
  "note": "About 3,200 (25%) of roughly 13,000 compounds showed an effect of 50% or more. The list shows a part of the results.",
  "data": [
    {"tested_on": "P. falciparum stage V gametocytes", "parameters": "BacTiter-Glo ATP luminescence viability of purified stage V gametocytes in 384-well plates, per cent inhibition versus DMSO", "details": "48 h, 5 µM; inhibitor", "units": {"% Inhibition": "%"}, "values": [
      {"smiles": "COc1ccc(C2CC(c3ccccc3)=NN2C(=O)c2ccc(Br)o2)cc1", "note": "(stereo not shown) [TCMDC-123705]", "% Inhibition": -10.79},
      {"smiles": "CC(C)CNCc1ccc(-c2cccc(CN(C(=O)NC3CCCCC3)C3CCN(Cc4ccccc4)CC3)c2)cc1", "note": "[TCMDC-140628]", "% Inhibition": 92.69},
      {"smiles": "N#Cc1cncc(-c2nc3c(N4CCC(N5CCCC5)CC4)cccc3n2CCNCc2ccccc2)c1", "note": "[TCMDC-133547]", "% Inhibition": 94.76},
      {"smiles": "CCc1c(C)nc2nc(Cc3cccc(F)c3)nn2c1N1CCN(c2ccccn2)CC1", "note": "[TCMDC-124593]", "% Inhibition": 5.465},
      {"smiles": "O=C1COc2ccc(CNC3CCC(O)(CCc4ccnc5cc6c(cc45)OCCO6)CC3)nc2N1", "note": "(stereo not shown) [TCMDC-141941]", "% Inhibition": 32.09},
      {"smiles": "CN1CCC(NCc2cccc(-c3cnc(NCc4ccccc4)nc3)c2)CC1", "note": "[TCMDC-134119]", "% Inhibition": 58.9},
      {"smiles": "CCc1ccc(-c2nc3cc(NC(=O)c4ccc([N+](=O)[O-])o4)ccc3o2)cc1", "note": "[TCMDC-123924]", "% Inhibition": 1.176},
      {"smiles": "Cc1ccc(CNC(=O)[C@H](CC(C)C)Nc2cc(C)nc(Nc3ccccc3)n2)cc1", "note": "[TCMDC-134740]", "% Inhibition": 5.216},
      {"smiles": "Cc1nc(N)nc(N)c1OCc1ccc(Cl)c(Cl)c1", "note": "[TCMDC-131718]", "% Inhibition": -2.553},
      {"smiles": "CC[C@H]1CN2CC[C@H]1C[C@H]2[C@H](O)c1ccnc2ccc(C#N)cc12", "note": "[TCMDC-138234]", "% Inhibition": 18.99},
      {"smiles": "Cc1oc(-c2cccc(Oc3ccccc3)c2)nc1CN(Cc1cnn(C)c1)C(C)C", "note": "[TCMDC-124609]", "% Inhibition": -17.42},
      {"smiles": "Cc1ccc(N)cc1-c1nc(NC2CC(C)(C)NC(C)(C)C2)nc2c1ccc(=O)n2-c1c(F)cccc1F", "note": "[TCMDC-135790]", "% Inhibition": 57.86},
      {"smiles": "CC[C@H]1CN2CC[C@H]1C[C@H]2[C@H](O)c1cc(N2CCCC(C(=O)N(CC)CC)C2)nc2ccc(OC)cc12", "note": "(stereo partly shown) [TCMDC-141434]", "% Inhibition": 46.24},
      {"smiles": "O=S(=O)(Nc1ccc2nccc(N3CCNCC3)c2c1)c1ccc(-c2ccccc2)cc1", "note": "[TCMDC-139546]", "% Inhibition": 12.57},
      {"smiles": "Cc1c(CN2CCCCC2)cccc1OCCCNc1nc(NCCc2ccc(O)cc2)nc(N2CCNCC2)n1", "note": "[TCMDC-134046]", "% Inhibition": 87.79},
      {"smiles": "COc1cc(C)ccc1N1CCN(CCCCNC(=O)c2ccc(NC(=O)c3ccc(Cl)cc3)cc2)CC1", "note": "[TCMDC-138374]", "% Inhibition": -7.22},
      {"smiles": "O=C(CNc1ccc(Cl)c(S(=O)(=O)N2CCCC2)c1)Nc1ccc(Br)cc1F", "note": "[TCMDC-125102]", "% Inhibition": 24.63},
      {"smiles": "CC(C)c1cccc(OCC2CCN(c3ncc(C(=O)Nc4ccccc4)cc3Cl)CC2)c1", "note": "[TCMDC-134262]", "% Inhibition": 5.5},
      {"smiles": "c1ccc(-c2ccc(-c3csc(Nc4ccncc4)n3)cc2)cc1", "note": "[TCMDC-139026]", "% Inhibition": 62.72},
      {"smiles": "NC1CCCN(Cc2ccc(-c3ccc(-c4nc5ccccc5[nH]4)s3)cc2)C1", "note": "(stereo not shown) [TCMDC-133849]", "% Inhibition": 41.97},
      {"smiles": "CCCCCCCCCCNCC(O)c1ccc(O)c(C(=O)OC)c1", "note": "(stereo not drawn) [TCMDC-132043]", "% Inhibition": 1.141},
      {"smiles": "COc1ccc(CC(=O)NC(CCN2CCC3(CCc4ccccc43)CC2)c2ccc(Cl)c(Cl)c2)cc1", "note": "(stereo not shown) [TCMDC-141762]", "% Inhibition": -72.25},
      {"smiles": "Cc1ccc(C)c(S(=O)(=O)NCC2CCN(Cc3ccc(O)cc3)CC2)c1", "note": "[TCMDC-141802]", "% Inhibition": 45.59},
      {"smiles": "COc1ccc(-c2cccc(NC(=O)c3cccc(Cl)c3)c2)cc1CN1CCN(C)CC1", "note": "[TCMDC-132617]", "% Inhibition": 28.66},
      {"smiles": "CCCN1CCN(CCCCNc2c3ccccc3nc3ccccc23)CC1", "note": "[TCMDC-137576]", "% Inhibition": 93},
      {"smiles": "O=C(Nc1cccc(N2CCC(NCCCn3ccnc3)CC2)c1)c1cccc(C(F)(F)F)c1", "note": "[TCMDC-124663]", "% Inhibition": 36.86},
      {"smiles": "C=C(C)C1CC=C(CN2CCCC(n3ccc4cc(NC(=O)c5ccco5)ccc43)CC2)CC1", "note": "(stereo not shown) [TCMDC-135090]", "% Inhibition": -20.08},
      {"smiles": "O=C(Nc1ccc(N2CCCCC2)c(Cl)c1)c1ncn[nH]1", "note": "[TCMDC-123528]", "% Inhibition": 3.564},
      {"smiles": "CC(C)NCc1ccc(-c2ccc(-c3nc4cc(C(F)(F)F)ccc4[nH]3)s2)cc1.O=C(O)C(F)(F)F", "note": "[TCMDC-132745]", "% Inhibition": -79.18},
      {"smiles": "CCc1ccccc1N1CCN(CCCCNC(=O)c2ccc(NC(=O)c3ccc(Cl)cc3)cc2)CC1", "note": "[TCMDC-138192]", "% Inhibition": 63.87},
      {"smiles": "O=C(NC1CCCCC1)N(Cc1ccc(-c2cccc(CNCc3ccc4c(c3)OCO4)c2)cc1)C1CCN(Cc2ccccc2)CC1", "note": "[TCMDC-140640]", "% Inhibition": 55.3},
      {"smiles": "Cc1cccc2[nH]c(-c3ccc(-c4ccc(CN5CCN(CC6CCCN(C)C6)CC5)cc4)cc3)nc12", "note": "(stereo not shown) [TCMDC-133898]", "% Inhibition": 93.25},
      {"smiles": "CCCCCCN1CCC(CNCc2cccc([N+](=O)[O-])c2)CC1", "note": "[TCMDC-141211]", "% Inhibition": 17.53},
      {"smiles": "Cc1cccc(OC2CCN(c3ncc(C(=O)NCCCN4CCCC4=O)cc3Cl)CC2)c1", "note": "[TCMDC-134057]", "% Inhibition": 81.53},
      {"smiles": "COc1ccc(Oc2cnc(N)nc2N)c(C(C)C)c1", "note": "[TCMDC-132471]", "% Inhibition": -12.02},
      {"smiles": "CC(C)CNC(=O)c1ccnc(-c2ccc(CNC3Cc4ccccc4C3)cc2)c1", "note": "[TCMDC-134254]", "% Inhibition": 4.563},
      {"smiles": "O=C(Nc1cc(F)cc(F)c1)N[C@H]1CCN(CCCCCNC(=O)C2CC2c2ccc(Cl)c(Cl)c2)C1", "note": "(stereo partly shown) [TCMDC-136263]", "% Inhibition": 23.53},
      {"smiles": "CC[C@H]1CN2CC[C@@H]1C[C@H]2[C@H](O)c1cc(N2CCC(C(N)=O)CC2)nc2ccc(OC)cc12", "note": "[TCMDC-141441]", "% Inhibition": -22.84},
      {"smiles": "O=C(/C=C/c1ccc(Cl)c(Cl)c1)NCCCCCN1CCCN(C(=O)Nc2cccc(Cl)c2)CC1", "note": "[TCMDC-135749]", "% Inhibition": -36.61},
      {"smiles": "COc1ccccc1-c1cccc(-c2cccc(NC(=O)c3ccc([N+](=O)[O-])o3)c2)n1", "note": "[TCMDC-124800]", "% Inhibition": 105.3},
      {"smiles": "Cc1[nH]c(C)c(-c2ccc(-c3ccc(OCC(F)(F)F)cc3)nc2)c(=O)c1Cl", "note": "[TCMDC-132306]", "% Inhibition": 43.23},
      {"smiles": "COc1ccc(-c2cc(C(=O)N[C@@H](CC3CCCCC3)C(=O)NCCN3CCCCC3)ccc2O)cc1", "note": "[TCMDC-140805]", "% Inhibition": 23},
      {"smiles": "CC(=O)C1(c2ccccc2)CCN(CCC2(c3ccc(Cl)c(Cl)c3)CN(C(=O)Nc3cccc(C(F)(F)F)c3)CCO2)CC1", "note": "(stereo not drawn) [TCMDC-135342]", "% Inhibition": 34.05}
    ]}
  ]
}
